Screening data as filed in PubChem BioAssay.
Only some compounds are listed: those with a hit (about 11% of all), similar ones and a draw of the others.
hNpr1 antagonist – Natriuretic polypeptide receptor (hNpr1) antagonism - Primary qHTS | AID 1347048, 2019 | hit rate 1.6% among 76,000 | HEK293 hNpr1 GloSensor cGMP, ANP-stimulated luminescence | Potency, µM (doses to about 46.3 µM), for inactives: at the top dose activity change, negative = inhibition, hits mostly inhibitors; calls by dose curve; also: nearly all actives have a fitted effect of over 60% in size
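Compound pre-incubated 30 min at room temperature on GloSensor-loaded HEK293 cells stably carrying hNpr1 and the pGS-40F cGMP biosensor. Stimulation uses hNppA at 0.1 nM final; luminescence is taken at baseline and 20 min post-agonist.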
HEK cytotox – Cytotoxic Profiling in HEK 293 Cell Line of Diverse Libraries Using Quantitative High-Throughput Screening | HEK 293 viability, ATP luminescence (CellTiter-Glo), 48-72 h | Potency, µM (highest dose often 115 µM), for inactives: at the highest dose activity change, negative = cytotoxicity, usual class: inhibitors | hit rate 6.6% among 94,000 | AID 1345083, 2018; also: nearly all actives have a fitted effect of over 60% in size
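HEK 293 cells at 250 cells/well were exposed to compounds by pintool transfer for 48 or 72 hr at 37 degree Celsius, 5% CO2. Viability was read as ATP-coupled luminescence with CellTiter-Glo after 10 min at room temperature.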
3T3 cytotox – Cytotoxic Profiling in NIH 3T3 Cell Line of Diverse Libraries Using Quantitative High-Throughput Screening; NIH 3T3 viability, CellTiter-Glo ATP luminescence, 48-72 h; Potency, µM (series often up to 96.7 µM), for inactives: top-dose activity change, negative = cytotoxicity, hits mostly inhibitors; hit rate 4.3% among 94,000; AID 1345082, 2018; also: nearly all actives have a fitted effect of over 55% in size
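Cytotoxicity is measured as loss of cellular ATP: NIH 3T3 cells (400/well) are exposed to compound for 48 or 72 hr at 37 °C, then CellTiter-Glo luminescence is imaged after 10 min at room temperature.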
FLuc inh – Firefly luciferase inhibition profiling of diverse chemical library using quantitative high-throughput screening | AID 1347043, 2019 | Luciferin 4-monooxygenase (Photinus pyralis), P08659 | purified P. pyralis luciferase, luminescence, biochemical | hit rate 2.5% among 76,000 | Potency, µM (top dose mostly 115 µM), actives largely listed as inhibitors; also: nearly all actives have a fitted effect of over 65% in size
Target sequence (P08659 whole entry, looked up): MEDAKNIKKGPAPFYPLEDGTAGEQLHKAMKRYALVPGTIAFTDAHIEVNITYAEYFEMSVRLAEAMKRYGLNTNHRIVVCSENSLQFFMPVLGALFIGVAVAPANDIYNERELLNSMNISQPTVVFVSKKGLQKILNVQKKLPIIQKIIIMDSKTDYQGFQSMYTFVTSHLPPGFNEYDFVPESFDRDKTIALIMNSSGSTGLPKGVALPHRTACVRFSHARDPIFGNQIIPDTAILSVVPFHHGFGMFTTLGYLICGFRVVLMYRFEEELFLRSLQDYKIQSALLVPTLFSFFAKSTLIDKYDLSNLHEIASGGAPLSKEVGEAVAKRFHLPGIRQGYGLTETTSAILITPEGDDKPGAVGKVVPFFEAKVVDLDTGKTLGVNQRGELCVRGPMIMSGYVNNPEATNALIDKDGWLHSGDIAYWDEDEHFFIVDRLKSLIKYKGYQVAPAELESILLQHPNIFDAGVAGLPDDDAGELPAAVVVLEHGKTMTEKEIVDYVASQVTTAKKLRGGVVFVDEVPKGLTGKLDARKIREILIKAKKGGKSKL
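Purified 10nM P. pyralis luciferase with 10uM D-luciferin and 10uM ATP in 50mM Tris acetate pH 7.5, 10mM Mg acetate, 0.01% Tween-20, 0.05% BSA. qHTS titration; luminescence read by CCD imager.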
Active calls of the source: *; i = inactive; ? = inconclusive; . = no result given; [ ] = another dose, or the depositor's remark. Unless noted, calls follow the shape of the dose curve; as a rule, active = well fitted curve in the direction sought with a large enough effect; inconclusive = small, poorly fitted or top-dose-only effect, or another doubt; inactive = no such curve, though single readings can be large; an effect the other way counts as inactive or inconclusive. % is scaled to controls: 0 for no effect and ±100 for the full control effect; potency is read from the fitted curve at half-maximal effect.

SMILES | hNpr1 antagonist | HEK cytotox | 3T3 cytotox | FLuc inh
Cn1cncc1CNC(=O)c1nc(-c2cccc(N3CCOCC3)c2)cc2c1ccn2C | -12.9%[70.6 µM] | ? | 50.1µM* | i
COc1ccc(-c2cc3c(=O)n(CCNC(=O)c4ccc(N(C)C)cc4)ccn3n2)cc1 | 1.0% | -13.2% | -4.6% | i
COc1cccc(CN2CC3(CCN(C)C3)c3cc(C(=O)NC4CCCCC4)ccc32)c1 (centres undefined) | -10.3%[70.6 µM] | 56.2µM* | 25.1µM* | i
Cc1cccc(-c2noc([C@@H]3Cc4nc[nH]c4CN3C(=O)c3ccc(-c4ccccc4)cc3)n2)c1 | -26.3% | 35.5µM* | 20µM* | i
CC(C)(C)c1ccc(CN2CC3(COCC2=O)CN(c2ccccc2)C3)cc1 | -1.5%[70.6 µM] | ? | 79.4µM* | i
CN1CCCCCC(O)c2cc(C(=O)N3CCN(c4ccc(F)cc4)CC3)ccc21 (centres undefined) | -27.4% | 44.7µM* | ? | i
C[S+](=O)([O-])NC1=N[C@@]23CO[C@H](c4ccccc4)C[C@@H]2CC(=O)[C@H]3S1 | . | -26.1% | ? | .
COC(=O)[C@@H]1Cc2c([nH]c3ccccc23)[C@H]2C[C@@H](NCCO)C[C@@H](c3ccccc3)N21 | -16.1%[70.6 µM] | 39.8µM* | 31.6µM* | ?
COc1ccc(-c2cc3c(cn2)CN(Cc2ccccc2)CCN3)cc1OC | -12.8%[70.6 µM] | ? | 44.7µM* | ?
CCN1c2cc(C(=O)Nc3ccc(N4CCOCC4)cc3)ccc2C(=O)N2CCCCC21 (centres undefined) | 0.0% | ? | 20µM* | i
COc1cc(F)ccc1-c1cc(C(=O)NCCc2cnc[nH]2)c2c(c1)N(C)CCO2 | 3.1%[70.6 µM] | ? | 100µM* | i
Cn1nccc1CN1CCCC2(CC(c3cccc(C(F)(F)F)c3)=NO2)C1 (centres undefined) | 0.0% | 44.7µM* | -26.2% | i
CCn1ccc(C(=O)NC2CCCN(c3cc(-c4ccc(OC)cc4)[nH]n3)C2)n1 (centres undefined) | 0.3% | ? | -22.1% | 28.2µM*
O=C(Cc1ccc(F)cc1)N1CCc2nc(-c3ccc(Cl)cc3)nc(-c3ccccc3)c2C1 | 8.4% | 35.5µM* | ? | i
COCCNC(=O)c1nc2c(o1)CCN(Cc1cccc(F)c1F)CC2 | -0.2%[70.6 µM] | -45.4%[172 µM] | ? | i
C[S+](=O)([O-])N1CCC(Cn2ccc3c(N4CCOCC4)nc(-c4cncnc4)cc32)CC1 | -9.2% | -15.2% | ? | i
CCN(CC)C(=O)N1CCC(c2noc(COc3ccc(F)cc3)n2)C1 (centres undefined) | . | 44.7µM* | ? | .
CC(C)C[C@@H]1N[C@H](C(=O)N2CCN(C)CC2)Cc2cn(Cc3cccnc3)c3cccc1c23 | 2.0% | -11.9% | -8.9% | i
CCc1ccc(CN2CCCC23Cc2ccccc2CNC3=O)cc1 (centres undefined) | . | 89.1µM* | ? | .
O=C(NCc1ccc(F)cc1)c1cc(-c2ccccc2)c2nncn2n1 | . | i | -10.6% | .
C=CCN1CCN(C(=O)[C@@H]2CCCN(Cc3ccccc3)[C@@H]2COC)CC1 | . | ? | -26.0% | .
COc1ccccc1C(=O)NC1CCN(Cc2cccc(-c3ccc(SC)cc3)c2)CC1 | . | 31.6µM* | 28.2µM* | .
O=C(Cc1cccc(Cl)c1)N1CCC(C(=O)N2CCC(N3CCCC3=O)CC2)CC1 | . | -5.6% | -22.8% | .
O=C(Cc1ccccc1)N1CCCCCC1c1nnc(-c2ccccc2)o1 (centres undefined) | . | ? | -19.9% | .
O=C(NC1CCCCC1)c1nc2sccn2c1-c1ccccc1 | . | 63.1µM* | ? | .
SMILES | hNpr1 antagonist | HEK cytotox | 3T3 cytotox | FLuc inh
O=C(Nc1cnc(-c2ccc(Cl)cc2)nc1)c1ccccc1Cl | ? | ? | 1.7% | 0.631µM*
CC(C)(C)C(=O)Nc1cnc(-c2cccnc2)nc1 | -10.4% | -8.6% | -22.8% | 28.2µM*
CC1=NS(=O)(=O)N(Cc2ccccc2)C=C1C(=O)OCc1nc(-c2ccc3c(c2)OCO3)no1 | -27.9% | -22.9% | ? | i
O=C(NCc1cccc(Cl)c1)C1CCc2nnc(CN[S+](=O)([O-])c3ccccc3Cl)n21 (centres undefined) | . | i | -18.6% | .
C1CC(Cc2noc(C3CCOCC3)n2)CN1 (centres undefined) | 4.3% | 79.4µM* | ? | i
Cc1noc(C)c1-c1cc(-c2cccc3cc[nH]c23)cn2cncc12 | ? | ? | 28.2µM* | i
F[C@@H]1CN(CC2CC2)C[C@@H]1OCc1nc2ccccc2o1 | 0.8%[70.6 µM] | -9.7%[230 µM] | -12.7%[174 µM] | 35.5µM*
N#Cc1cccc(C(=O)N2CCCN(Cc3ccncc3)C(c3ccccc3)CC(=O)NCC2)c1 (centres undefined) | -0.9% | 4.2% | -3.0% | i
Cc1ccncc1-c1c(C)nn2c1N(Cc1ccc(C(=O)O)cc1)CCC2 | -12.1%[70.6 µM] | ? | ? | i
CC(=O)N1CCN(C(=O)c2nc3sccn3c2-c2cccnc2)CC1 | . | 4.3% | -10.9% | .
Fc1ccccc1-c1cc2c(cn1)CN(Cc1ccncc1)CCN2 | ? | ? | ? | 70.8µM*
CCn1cc(C(=O)N2CC(n3cc(COCc4ccccc4)nn3)C2)cn1 | . | 2.6% | -17.0% | .
O=C(NCCc1ccccn1)c1c[nH]c2ncccc12 | -27.6%[70.6 µM] | 2.9%[172 µM] | -1.0%[138 µM] | ?
COc1ccc(OC)c(NC(=O)Cn2cccc2-c2nc(-c3ccc4c(c3)OCO4)no2)c1 | -13.5% | 35.5µM* | ? | i
COc1cc(Cl)c(C)cc1NC(=O)Cn1cccc1-c1nc(-c2ccc3c(c2)OCO3)no1 | 1.5% | -19.5% | -16.4% | i
COc1ccc(-c2nc(C)nc3c2CCN([S+](=O)([O-])c2ccccc2)CC3)cc1 | 6.2% | -22.4% | -28.7% | i
COC(=O)C1=C(C)N=C2SC=C(CC(=O)N3CCCC3)N2C1c1cccc(OC)c1 (centres undefined) | ? | ? | ? | i
CCCCCNC(=O)C1CCCN(Cc2cccc(-c3ccsc3)c2)C1 (centres undefined) | . | 31.6µM* | 35.5µM* | .
COCCN1CCN(C[C@@H]2C=C(C)[C@H](Cc3nnc(-c4cccnc4)o3)C[C@H]2C(C)C)CC1 | -3.9% | ? | ? | i
COc1ccc(C(=O)N[C@H]2C[C@@H](Cc3cc(-c4ccccc4)on3)C2(C)C)cc1 | ? | 44.7µM* | 50.1µM* | ?
CC(=O)N1CCCC1C(=O)N1CCC2(CC1)CC(=O)Nc1ccccc1O2 (centres undefined) | . | -12.9% | -12.2% | .
COc1cc(OC)cc(-c2onc(C)c2C(=O)NCCC(c2ccccc2)c2ccccc2)c1 | -3.3% | 39.8µM* | ? | i
O=C(CN1C(=O)NC(c2ccccc2Cl)C2=C1COC2=O)Nc1ccc(C(F)(F)F)cc1 (centres undefined) | 0.6% | ? | ? | i
